# Results: PubChem BioAssay (NCI)
# Compounds without any hit were thinned out: in the full panel of roughly 83,000, 20% have a hit.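 Results are percent growth after 48 hours of single-concentration exposure. 100 means growth as in untreated cells, lower positive values show inhibition; negative values down to -100 show cell death.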 A number with no mark means an inactive call. Calls of active or inactive are those of the source. How the source made its calls: active means growth percent below 10; inactive means the rest.
# Legend:
# Assay in all cases: NCI-60 one-dose screen, 48 h (100 = growth as untreated, 0 = no growth, -100 = all killed)
# Settings in all cases: 10 µM unless noted
# [1] = test system: HCT-15 colon
# [2] = test system: HT29 colon
# [3] = test system: SNB-75 CNS
# [4] = test system: SNB-19 CNS
# [5] = test system: U251 CNS
# [6] = test system: PC-3 prostate
# [7] = test system: SK-MEL-5 melanoma
# [8] = test system: UACC-62 melanoma
# [9] = test system: LOX IMVI melanoma
# [10] = test system: SK-MEL-28 melanoma
Structure (SMILES),growth [1],growth [2],growth [3],growth [4] [%],growth [5],growth [6],growth [7],growth [8],growth [9],growth [10]
O=C(CN1CCN(c2cccc(Cl)c2)CC1)N1CCN(c2nnc(-c3ccc(Cl)cc3)c(-c3ccc(Cl)cc3)n2)CC1,52.9%,59.3%,97.6%,77.6,71.7%,25.4%,61.6%,71.4%,71.5%,93.8%
O=C(N/N=C/c1cc(Cl)ccc1O)C(=O)N/N=C/c1cc(Cl)ccc1O,44.7%,45.4%,71.9%,82.6,50%,56.1%,56.3%,64.7%,47.9%,93.2%
O=S(=O)(O)CCI,108%,116%,98%,102,110%,95.7%,91.2%,101%,97.8%,113%
CCCCCCCCC/C(=N\NC(=O)c1ccncc1)c1ccc(O)c(O)c1O,34.9%,29%,37.1%,33.8,12.1%,47%,-18.8% (active),-5.54% (active),22.9%,43.7%
O=S(=O)(O)c1ccc2c(c1)Sc1cc(S(=O)(=O)O)ccc1O2,113%,106%,93.2%,103,102%,99.2%,112%,96%,99.7%,106%
CC(O)CN(CCO)CCN(CCO)CC(C)O (stereo not given),101%,100%,98.7%,105,106%,106%,106%,101%,98%,106%
COc1cccc2c1n([O-])c1cccc(OC)c1[n+]2=O,87.6%,73.5%,87%,80.4,80%,57.8%,72.6%,84.5%,64.8%,72.1%
CCOP1(=O)CC(C)=C(Cl)C(P(=O)(O)O)C1 (stereo not given),98.3%,104%,82.4%,106,99.7%,95.6%,109%,95.5%,94.1%,93.7%
CCC1(CC)C(OC)NC(Br)=C(C#N)C1(C#N)C(N)=O (stereo not given),114%,105%,99.3%,110,104%,107%,109%,99.5%,101%,114%
O=C(NCCO)C(F)(F)F,96.9%,104%,101%,94.6,97.1%,103%,115%,102%,103%,111%
O=C(Nc1cccc(Cn2c(=O)[nH]c3ccc(Oc4ncccn4)cc3c2=O)c1)c1cccc(F)c1,83%,75.7%,75%,72.6,82.3%,64.3%,65.5%,58.4%,86%,93.8%
NCCCOc1cc(Cl)ccc1NC(=O)c1cc2ccccc2cc1OCCCN,4.32% (active),-91.3% (active),-90.9% (active),34,-93.2% (active),-76.3% (active),-86.4% (active),26.4%,-81.3% (active),-96.5% (active)
FC(F)(F)c1cccc(-c2[nH]ncc2-c2nnnn2-c2ccccc2)c1,35.6%,15.1%,47.5%,50.8,30.1%,44%,20.8%,36.9%,44.8%,60.8%
O=C(/C(Br)=C/c1ccccc1)c1ccccc1,-21.9% (active),-66.2% (active),80.3%,96.2,5.38% (active),87.8%,84.9%,8.01% (active),-92.2% (active),42.8%
CCOC(=O)C1=NN(c2ccccc2)C2=NC(=O)/C(=C\c3cn(-c4ccccc4)nc3-c3cc4ccccc4o3)C(=O)N12,101%,98%,94.7%,89.5,99.4%,88.2%,94.3%,82.3%,95.9%,110%
O=C(Cc1ccccc1[N+](=O)[O-])c1ccc2c(c1)OCO2,104%,102%,91.3%,97.7,98.8%,96.8%,103%,88.8%,96.9%,105%
COc1ccc(Cn2cc3c(c2-c2ccc(O)cc2)CCc2cnoc2-3)cc1,21.3%,19.9%,19.1%,47.1,27.6%,27%,19.2%,44.5%,35.4%,54.3%
CC(O)c1cc[cH-]c1.[Fe+2].c1cc[cH-]c1 (stereo not given),95.3%,110%,92%,105,98.2%,98.2%,98.2%,108%,126%,112%
O=C(CBr)OCc1ccc([N+](=O)[O-])o1,93.9%,104%,91.4%,104,92.1%,76.2%,113%,90.4%,83%,99.2%
CC/C(=N\Nc1nc2ccccc2n1C)c1ccccn1,18.5%,21.2%,19.5%,18.8,10.4%,26.5%,-50.7% (active),-13.9% (active),-15% (active),16.2%
NC(N)=N/N=C/c1cccc(Br)c1,105%,103%,92.3%,101,110%,90.1%,84.7%,107%,89.6%,112%
CC(=O)Nc1ccc(S(=O)(=O)Cl)cc1,110%,106%,94%,110,95.6%,99.8%,98.3%,97.9%,94.8%,117%
C=C(NC(=O)[C@H](C(C)C)N(C)c1cccc2[nH]ccc12)C(=O)OC,95.7%,99.1%,105%,103,99.6%,101%,99.4%,90.5%,94.3%,104%
CCOc1ccccc1/C=N\N=C(N/N=C/c1ccccc1OCC)N/N=C/c1ccccc1OCC,13.5%,-1.15% (active),22.3%,21.7,13.4%,3.92% (active),-52.6% (active),16.1%,8.71% (active),30.7%
C/C=C(/C)C(=O)OC1C=C(CO)C(=O)C(OC(=O)C2(C)OC2C)C1C(C)C (stereo not given),-14.5% (active),-60.3% (active),23.6%,12.1,-23.1% (active),-7.66% (active),-92.8% (active),-73.7% (active),-83.8% (active),-49% (active)
Brc1c(-c2ccncc2)nc2n1CCS2,105%,87%,101%,103,91.3%,84.5%,103%,84.4%,89.4%,93.5%
CCCNC(=O)Oc1ccc(/C(=C(/C)Cc2ccc(OC)cc2)c2ccc(OCCN3CCCCC3)cc2)cc1,50.2%,28.9%,63.6%,94.1,69.9%,77%,78.2%,97.5%,84.8%,100%
c1ccc(-c2cn3ccnc3c(-c3ccc4ncn(C5CCCCC5)c4c3)n2)cc1,48.4%,51.7%,55.6%,77.1,62.7%,7.96% (active),63.5%,34.4%,60.4%,82%
